Bioassay records deposited in PubChem BioAssay by National Center for Advancing Translational Sciences (NCATS).
Most compounds without a hit are left out; they make up all but 5.7% or so of the library.
B2AR arrestin – recruits beta-arrestin to the human beta2-adrenergic receptor | P07550 | beta-arrestin recruitment to beta2AR, cell-based reporter | Potency, µM (series often up to 46.1 µM), for the others: at the top dose activation, usual class: activators | actives 0.02% (n = 330,000) | AID 492947;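 further: 0% = DMSO controls and full agonism = EC100 isoproterenol or metaproterenol; nearly all actives have a fitted effect of over 65% in size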
RORgamma inh – blocks mouse ROR gamma transcriptional activity. P51450. Drosophila S2 Gal4-RORgamma UAS-luciferase reporter, 20 h. Potency, µM (doses to about 53.6 µM), without a hit: at the highest dose activity change, negative = inhibition, hits mostly inhibitors. actives 5.4% (n = 310,000); further: nearly all actives have a fitted effect of over 60% in size
Target sequence (P51450 whole entry, looked up, the tested form may be a part): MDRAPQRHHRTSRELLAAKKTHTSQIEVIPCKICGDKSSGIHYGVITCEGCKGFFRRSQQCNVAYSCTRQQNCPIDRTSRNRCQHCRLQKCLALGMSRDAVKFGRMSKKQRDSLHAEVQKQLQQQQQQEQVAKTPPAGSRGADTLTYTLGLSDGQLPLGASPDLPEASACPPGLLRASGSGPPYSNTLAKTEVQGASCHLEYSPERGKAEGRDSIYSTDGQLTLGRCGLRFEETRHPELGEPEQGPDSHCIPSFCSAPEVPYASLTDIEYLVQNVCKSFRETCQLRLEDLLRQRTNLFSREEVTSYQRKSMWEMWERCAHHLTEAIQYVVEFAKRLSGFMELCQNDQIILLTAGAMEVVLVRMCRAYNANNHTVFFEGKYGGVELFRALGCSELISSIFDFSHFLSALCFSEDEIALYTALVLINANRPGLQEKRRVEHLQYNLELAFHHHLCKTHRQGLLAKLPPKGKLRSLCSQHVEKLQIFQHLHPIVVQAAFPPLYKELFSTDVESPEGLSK
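Compounds are pin-transferred onto Drosophila Schneider cells expressing a copper-inducible Gal4–ROR gamma transactivation domain fusion. After 1 hr, copper sulfate is added to 700 uM final; luciferase is read 20 hr later.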
NPSR antagonist – antagonists of human neuropeptide S receptor cAMP signaling; CHO-NPSR cells, cAMP TR-FRET, antagonist mode; Potency, µM (titrated, usually from 38.3 µM), for the others: top-dose activity change, negative = inhibition, most hits filed as inhibitors; actives 1% (n = 220,000); further: nearly all actives have a fitted effect of over 50% in size
VP16 counter – Gal4-VP16 reporter inhibition counter-screen; Drosophila S2 Gal4-VP16 UAS-luciferase, luminescence, 20 h; Potency, µM (top dose mostly 53.6 µM), for the others: top-dose activity, negative = inhibition, actives largely listed as inhibitors; actives 3.5% (n = 310,000); AID 2546;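 further: Gal4-VP16 expression switched on by copper sulfate through the metallothionein promoter; nearly all actives have a fitted effect of over 50% in size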
* = called active by the depositor; u = inconclusive; x = not tested or not shown; ! = not confirmed by another sample; [ ] = remark or other dose. The call rests on the fitted dose curve; in most records, active means well fitted curve in the direction sought with a large enough effect; inconclusive means small, poorly fitted or top-dose-only effect, or another doubt; inactive means no such curve, though single readings can be large; an effect the other way counts as inactive or inconclusive. Unless noted, on the % scale 0 is the no-effect control and ±100 the full control effect; potency means the concentration at half of the fitted maximal effect.

SMILES	B2AR arrestin	RORgamma inh	NPSR antagonist	VP16 counter
CCC(Sc1nnc(-c2ccc(C)c(Cl)c2)n1CC)C(=O)Nc1nccs1 (stereo unspecified)	4.6%	12.6µM*	-22.1%[46.1 µM]	u
CC(NC(=S)Nc1ccc(F)cc1)c1ccccc1 (stereo unspecified)	-0.5%	7.08µM*	x	7.94µM*
Cc1nc(NC2CCCCC2)c2nc(-c3ccccc3)n(CCN(C)C)c2n1	x	-37.4%	x	10.7%
CN1\C(=C/C=C/C=C/C=[N+](C)C)C(C)(C)c2ccccc21	0.6%	u	10µM*	-86.8%
CCOc1ccc(Br)cc1/C=N/NC(=O)c1ccncc1	0.1%	u	-11.1%[46.1 µM]	4.9%[0.365 µM]
COc1ccc(C(=O)N/N=C/c2cccnc2)cc1	-0.1%	-28.9%	x	-2.8%
COc1ccc(/C=C/C(=O)c2cccs2)c(OC)c1	x	12.6µM*	x	35.5µM*
S=C1NC2=C(C(c3ccc(Br)cc3)N1)N1CCC2CC1 (stereo unspecified)	0.0%	8.91µM*	-2.4%[46.1 µM]	-7.3%
N[C@@H](CO)C(=O)NNCc1ccc(O)c(O)c1O	x	-18.6%[16.9 µM]	x	-9.4%[17 µM]
CCOc1ccc(C(=O)NC(=S)Nc2ccccc2N2CCC(C)CC2)cc1[N+](=O)[O-]	-0.2%	1µM*	-28.1%[46.1 µM]	3.16µM*
CC(=O)N[C@H]1[C@H](O[C@@H]2c3ccc(c(Cl)c3)Oc3cc4cc(c3O[C@@H]3O[C@H](CO)[C@@H](O)[C@H](O)C3C)Oc3ccc(cc3Cl)C[C@H]3NC(=O)[C@@H](N)c5ccc(O)c(c5)Oc5cc(O)cc(c5)[C@H](NC3=O)C(=O)N[C@H]4C(=O)N[C@H]3C(=O)N[C@@H]2C(=O)N[C@@H](C(=O)O)c2cc(O)cc(O[C@H]4O[C@H](CO)[C@@H](O)C(O)[C@@H]4O)c2-c2cc3ccc2O)O[C@H](CO)[C@@H](O)[C@@H]1O (stereo partly specified)	x	2.4%[16.9 µM]	x	6.4%[17 µM]
CC(c1n[nH]c(=S)n1-c1ccccc1)N1CCCCC1 (stereo unspecified)	0.1%	10µM*	20.4%	-9.7%
O=C1c2ccccc2C(=O)c2c(NCCCN(CCO)CCO)cccc21	0.2%	-40.5%	12.6µM*	-23.1%
CC1CCCCC1NC(=S)Nc1ccc(SC(F)F)cc1 (stereo unspecified)	0.2%	6.31µM*	-7.8%[46.1 µM]	11.2µM*
COc1cccc([C@@H]2Oc3ccc(OC)cc3C[C@H]2OC(=O)Nc2ccc(OC(F)F)cc2)c1	x	u	x	1.1%
CCN(C(=O)Nc1cccc(Cl)c1)c1ccccc1	0.3%	-1.0%	x	13.5%
O=C(CN1C(=O)CCS(=O)(=O)c2ccccc21)Nc1ccc(Cl)cc1	-0.4%	14.3%	x	-4.6%
CN(Cc1ccco1)Cc1ccc(O)c2ncccc12	-0.3%	x	x	x
CCNC(=S)NNC(=O)c1cc(-c2ccc(OCC)cc2)nc2ccccc12	-1.9%	19.7%	-0.9%[46.1 µM]	0.6%
O=[N+]([O-])c1ccc(N/N=C/c2sc(N3CCOCC3)nc2-c2ccccc2)c(S(=O)(=O)Nc2ccc(Cl)cc2)c1	0.1%	u	-46.9%	3.16µM*
COC(=O)c1sccc1NC(=S)Nc1cc(C)ccc1OC	0.2%	8.91µM*	-3.6%	15.8µM*
COc1ccc(/C=N/Nc2nc(Nc3ccccc3)nc(N3CCCCC3)n2)cc1OC	-0.4%	9.6%	-29.5%[46.1 µM]	-13.4%
Cc1nnc(N/N=C/c2cc([N+](=O)[O-])c(N3CCC(C)CC3)cc2N2CCC(C)CC2)n1N	0.4%	15.8µM*	10µM*	u
CC1OC(OC2C(CO)OC(OC3C(CO)OC(O)C(O)C3O)C(O)C2O)C(O)C(O)C1NC1C=C(CO)C(O)C(O)C1O (stereo unspecified)	x	-4.6%	x	0.7%
O=C(NC(=S)NCc1ccco1)c1ccc(Br)cc1	-0.8%	14.1µM*	x	15.8µM*
SMILES	B2AR arrestin	RORgamma inh	NPSR antagonist	VP16 counter
CC#CCC1(C(=O)OC)C(=O)NC[C@H]1c1ccccc1 (stereo partly specified)	x	-5.2%	x	11.2%
CCN1C/C(=C/c2ccc(OC)c(O)c2)C(=O)/C(=C/c2ccc(OC)c(O)c2)C1	-0.3%	6.31µM*	-55.9%	u
COc1ccc(CCN2C(=O)C3C4C=CC(C3C2=O)C2C(=O)N(CCc3ccc(OC)c(OC)c3)C(=O)C42)cc1OC (stereo unspecified)	0.3%	0.0%	-14.1%[46.1 µM]	8.91µM*
CCOC(=O)N1CCC(NC(=O)CSCc2nc(-c3ccc(OC)cc3)oc2C)CC1	-0.5%	-41.7%	x	-6.4%
CCCCOc1ccc2c(c1)C(=O)c1cc(O)ccc1-2	0.5%	8.91µM*	49.7%	u
COc1ccc(C(=O)N/C(N)=N/c2nc3ccccc3o2)cc1	-0.2%	8.91µM*	-15.0%[46.1 µM]	u
CC(=O)CSc1ncnc2sc3c(c12)CCC(C)C3 (stereo unspecified)	-0.2%	3.16µM*	-14.2%	u
FC(F)(F)c1ccccc1-c1ccc2ncnc(NC3CC3)c2c1	x	-1.0%	x	u
Cc1cccc(N2CCN(C(=O)COc3cccc4c3OC(C)(C)C4)CC2)c1C	-0.1%	u	-48.4%	3.16µM*
CC(C)C(C(=O)OCC(=O)c1ccccc1)N1C(=O)C2C3C=CC(C3)C2C1=O (stereo unspecified)	-0.3%	9.8%	-1.9%	3.8%
O=[N+]([O-])c1ccc(O)c(C=Nc2cccc3ccccc23)c1	0.1%	-25.4%	x	-12.4%
COc1ccccc1C(=O)NC(=S)Nc1ccc(N2CCCC2)cc1	0.1%	u	26.3%	-14.7%
CC(C)Oc1cccc(-c2cc(C(=O)NC(=S)N(C)c3ccccc3C(=O)O)c3ccccc3n2)c1	-0.2%	11.2µM*	-11.4%	u
CCN(CC)c1ccc(N=Cc2cc(Br)ccc2O)cc1	0.2%	17.8µM*	-35.9%	u
O=C(Nc1ccc(Cl)cc1)/C(=C/c1cccc(O)c1)c1nc2ccccc2s1	u	11.2µM*	10µM*	20µM*
O=S(=O)(NCc1ccccn1)C(F)(F)F	-0.1%	1.41µM*	x	u
CCOc1ccc2nc(NC(=O)C(NS(=O)(=O)c3cccc4nsnc34)C(C)C)sc2c1 (stereo unspecified)	0.3%	15.8µM*	-21.8%[46.1 µM]	u
Cc1ccccc1NC(=S)NCc1cccs1	3.2%	u	0.0%[46.1 µM]	u
CN1CCN(c2ccc(C(F)(F)F)cc2NC(=O)Nc2ccccc2)CC1	0.2%	-1.9%	x	3.9%
CN1CCN(C(=O)C23CC4CC(C2)CC(c2ccccc2)(C4)C3)CC1	-0.3%	-9.9%	32.1%	6.4%
Cc1ccc2nc(NC(=O)c3ccccc3F)sc2c1	-2.1%	1.26µM*	x	7.08µM*
Cc1nnc(Sc2cc(NCCO)c([N+](=O)[O-])c3nonc23)s1	0.0%	3.16µM*	-14.4%	u
Cc1cc(Cl)ccc1NC(=S)NCCC(c1ccccc1)c1ccccc1	-0.1%	7.08µM*	-22.3%[46.1 µM]	6.31µM*
Cc1sc2nc[nH]c(=S)c2c1-c1ccccc1	-1.2%	0.282µM*	-19.2%	0.631µM*
S=C(NC1CC1)N1CCN(c2ccc(Cl)cc2)CC1	-0.2%	-36.8%	-9.8%	10.1%
COc1cc(/C=N/NC(=O)c2ccncc2)ccc1OC(=O)c1cccc(Br)c1	-0.1%	-27.8%	x	-21.5%
O=c1c2ccccc2[nH]c(=S)n1Cc1ccc2c(c1)OCO2	-1.0%	-0.4%	-33.9%	-10.8%
